COUP-TFII inh = NR2F2 transcriptional activity inhibitors, primary screen, cell-based, luciferase reporter, HEK293T, luminescence; COUP transcription factor 2 (Homo sapiens), P24468; HEK293T NGFI-A luciferase reporter; inhibition, % at 8.6 µM; hit rate 0.7% among 370,000; AID 686940, 2013;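 active = inhibition above a per-plate cutoff, mean inhibition of test wells between control levels plus 3 SD, cut at about 38% in these data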;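 also: cells cotransfected with COUP-TFII expression vector driving the NGFI-A reporter; 0% = median of COUP-TF2 test wells and 100% = reporter-only cells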
LRH-1 inv ag = LRH-1 (NR5A2) inverse agonists, primary screen, cell-based, luminescence, HEK293T, StAR-luciferase reporter. Nuclear receptor subfamily 5 group A member 2 (Homo sapiens), O00482. LRH-1 transfected, 24 h. inhibition, % at 3.6 µM. hit rate 0.13% among 360,000;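 active = inhibition above the mean inhibition of all tested compounds plus 3 SD, cut at about 73% in these data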;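 also: 0% = DMSO wells and 100% = reporter-only cells lacking LRH-1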
SRC1 inh = SRC1 coactivator transcriptional activity inhibitors, primary screen, cell-based, luminescence | Nuclear receptor coactivator 1 (Homo sapiens), Q15788 | HEK293 GAL4-SRC1 luciferase reporter | inhibition, % at 3.6 µM | hit rate 0.12% among 360,000 | AID 588354, 2011;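 active = inhibition above the campaign mean plus 3 SD, with each screening campaign given its own cutoff, cut at about 60% in these data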;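 also: 0% = DMSO treated cells and 100% = gossypol at 36 µM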
Efflux pump inh = inhibitors of Candida efflux pumps in yeast, primary screen, S. cerevisiae, Nile Red, multiplex | S. cerevisiae Candida pump triplex | inhibition, % at 10 µM | hit rate 0.44% among 330,000 | AID 485275, 2010;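 active = plate passing quality check with inhibition over a set limit, or well fluorescence over plate mean plus 4 SD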;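 also: Nile Red retained in pooled yeast measured as flow cytometry median fluorescence; 0% = buffer negative control and 100% = Enniatin B positive control; higher means more Nile Red kept so more efflux inhibition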
SRC3 inh = SRC3 coactivator transcriptional activity inhibitors, primary screen, cell-based, luminescence; Nuclear receptor coactivator 3 (Homo sapiens), Q9Y6Q9; HEK293 GAL4-SRC3 luciferase reporter; inhibition, % at 3.6 µM; hit rate 0.17% among 360,000;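 active = inhibition above a per-campaign cutoff, the mean of all compounds plus 3 SD, cut at about 60% in these data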;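 also: 0% = DMSO-treated cells and 100% = gossypol-treated cells at 36 µM; higher means less SRC3-driven luciferase light from the GAL4 reporter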
SRC2 inh = inhibition of GAL4-SRC2 driven luciferase reporter, primary screen, SRC2 inhibitor project, cell-based, luminescence; Nuclear receptor coactivator 2 (Homo sapiens), Q15596; AID 651957, 2012; inhibition, % at 9 µM; hit rate 0.17% among 370,000; HEK293 GAL4-SRC2 luciferase reporter;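 active = inhibition above the mean inhibition of all tested compounds plus 3 SD, set per campaign, cut at about 52% in these data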;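 also: 0% = DMSO treated cells and 100% = cells given Gossypol at 36 µM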
Yeast cmpd fluor = flagged as fluorescent in efflux inhibitor counter-screen; fluorescence ratio to DMSO, % at 10 µM; AID 588517; hit rate 4% among 1,700; S. cerevisiae AD/pABC3, compound fluorescence, flow cytometry; shares compounds with Efflux pump inh;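 active = fluorescence ratio to DMSO above its plate's cutoff, the plate mean ratio plus 5 SD, cut at about 210% in these data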;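 also: unstained yeast with no Nile Red so the signal is compound autofluorescence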
CaMdr1 efflux inh = inhibitors of Candida albicans Mdr1 efflux, confirmation, flow cytometry, singleplex, Cherry Pick1 set. S. cerevisiae AD/CaMDR1, Nile Red efflux. inhibition, % at 10 µM. hit rate 1% among 1,700. shares compounds with Efflux pump inh; in the data active = inhibition above about 26%;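 also: 0% = DMSO vehicle and 100% = reference inhibitor; higher means more Nile Red retained so more efflux inhibition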
CaCdr2 efflux inh = inhibitors of Candida albicans Cdr2 efflux pump, confirmation, S. cerevisiae AD/CaCDR2, flow cytometry, cherry pick 1, singleplex | shares compounds with Efflux pump inh | Nile Red retention | Nile Red retention ratio vs DMSO, % at 10 µM | hit rate 4% among 1,700 | AID 588520, 2011; in the data active = Nile Red retention ratio vs DMSO above about 190%;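 also: higher ratio means more blocking of Cdr2 efflux of the dye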
CaCdr1 efflux inh = inhibitors of Candida albicans Cdr1 efflux pump, confirmation, S. cerevisiae AD/CaCDR1, flow cytometry, cherry pick 1, singleplex; AID 588522, 2011; hit rate 1% among 1,700; shares compounds with Efflux pump inh; Nile Red efflux; inhibition, % at 10 µM;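 active = inhibition above the screen-wide mean plus twice its standard deviation, cut at about 32% in these data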
Numbers without * were called inactive; x = no result given. A selection: hits, their analogues and other compounds. The true share with any hit is near 1.2%.

SMILES	COUP-TFII inh	LRH-1 inv ag	SRC1 inh	Efflux pump inh	SRC3 inh	SRC2 inh	Yeast cmpd fluor	CaMdr1 efflux inh	CaCdr2 efflux inh	CaCdr1 efflux inh
CCn1cc(S(=O)(=O)N2CCN(c3ccc(Cl)cc3)CC2)cn1	-4	9	2	0	10	-2	x	x	x	x
COc1cc(NC(=O)COc2ccc(-n3ccnc3)cc2)cc(OC)c1	16	3	9	0	19	24	x	x	x	x
CCOc1ccc(C(=O)NCc2ccco2)cc1	-15	-45	-3	1.2*	-22	-21	105	0	108	0
CCOC(=O)Cc1cc(-c2ccc(OC)cc2)nc2ccc3ccccc3c12	6	3	-12	10*	-3	-18	91	0	106	0
c1ccc(CNCC2COc3ccccc3O2)cc1 (centres undefined)	-14	-6	-70	0	-42	-41	x	x	x	x
O=C(COC(=O)/C=C/c1cccs1)Nc1ccc2ccccc2c1	3	-6	1	0	-16	-10	x	x	x	x
CC(C)Cc1nnc(NS(=O)(=O)Cc2ccccc2)s1	-11	-1	0	9.0*	0	-17	108	0	106	0
Cc1cc(C)n(CC(=O)N/N=C/c2cc([N+](=O)[O-])ccc2O)n1	7	25	12	19*	20	1	110	0	109	0
CCOc1ccccc1NC(=O)c1ccccc1NS(C)(=O)=O	2	1	12	0	0	-1	x	x	x	x
Cn1c(N)c(C(=O)COC(=O)c2ccccn2)c(=O)n(C)c1=O	15	5	-32	1.7*	1	-17	99	0	96	0
C/C(=N\NC(=O)c1nn(C)c(C)c1Br)c1ccc(NC(=O)c2ccc(C)s2)cc1	-42	-159	-80	0	-70	-80	x	x	x	x
C[C@H](NC(=O)c1ccc(C(C)(C)C)cc1)C(=O)N1CCN(C/C=C/c2ccccc2)CC1	15	30	1	0.9*	16	19	92	0	94	0
CCCOc1ccc(C(=O)Nc2ccc(NC(=O)c3cccs3)cc2)cc1	-13	-14	-27	1.7*	1	-20	105	0	117	0
CCc1ccccc1N(C(=O)CNC(=O)c1ccco1)C(C(=O)NC1CCCC1)c1cccnc1 (centres undefined)	-10	0	-8	0	4	-2	x	x	x	x
O=C(N/N=C\c1cccnc1)c1cc(-c2ccc(Cl)s2)[nH]n1	-12	-21	-4	0	8	-11	x	x	x	x
O=C(c1ccc(Cl)c(S(=O)(=O)N2CCCC2)c1)N1CCN(c2ccc(F)cc2)CC1	19	4	20	0	14	7	x	x	x	x
Cc1ccc(C(=O)NCC(=O)NCC(c2ccco2)N2CCCCC2)cc1C (centres undefined)	-1	11	0	x	-6	-16	x	x	x	x
O=C(Nc1cc(S(=O)(=O)N2CCCCC2)ccc1Oc1ccccc1)C1=COCCO1	2	-11	-9	0	-10	-9	x	x	x	x
O=C1N[C@@H](Cc2ccccc2)C(=O)N2[C@@H]3N(S(=O)(=O)c4ccccc4)c4ccccc4[C@]3(Br)C[C@@H]12	3	18	-13	0	-7	-8	x	x	x	x
O=C(O)c1cnn2c1C(=O)N(Cc1cccs1)CC2	-16	0	0	0	-18	0	x	x	x	x

Screening data: PubChem, several laboratories
